Screening results deposited in PubChem BioAssay by Broad Institute.
This is one part of a sample in which hits are shown more often than they occur.
Tg IFNy HTS: inhibitors of Toxoplasma gondii growth with IFN-gamma | activity change, negative = inhibition, % (test concentration not listed) | AID 1259416 | Toxoplasma gondii growth in IFN-gamma-treated host cells; hits give low values | 3.8% of 69,000 active; in the data active means activity change below about -70%, passing the limit was not always enough;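 further: host cells are HeLa cells infected with Toxoplasma gondii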
Each line names hits and unclear results; the compound was inactive in the other large screens; ! = not active in a repeat.

CNc1ccccc1C(=O)N1CCCN(C(=O)COC)CC1	none
COc1cc(C(=O)NCCCCCC(=O)O)cc(OC)c1OC	none
Cc1cc(C)nc(Nc2ccc(O)cc2)n1	none
CN1C(=O)c2cc(NC(=O)c3ccc(C(F)(F)F)cc3)ccc2OC[C@H]2O[C@H](CC(=O)NCc3ccc4c(c3)OCO4)CC[C@@H]21	Tg IFNy HTS -75
COc1ccc(S(=O)(=O)Nc2ccc3c(c2)C(=O)N([C@H](C)CO)C[C@H](C)[C@H](CN(C)Cc2ccc(C(F)(F)F)cc2)OCCCC[C@@H](C)O3)cc1	none
Cc1ccc(NC(=O)c2c(O)c3ccccc3[nH]c2=O)cc1Cl	none
CCOC(=O)N1CCC2(CC1)OC(=O)C(C)=C2C(=O)NCCCN1CC(C)CC(C)C1 (stereo not given)	none
O=S(=O)(c1cccc2nsnc12)N1CCC2(CC1)Nc1cc(F)ccc1-n1cccc12	none
COc1cc(NC(=O)Cn2ncc3c(N4CCOCC4)ncnc32)cc(OC)c1	none
CSc1cccc(NC(=O)c2nc(Nc3cccc(C)c3)c3ccccc3n2)c1	Tg IFNy HTS -82
Cc1c(-c2ccccc2)nnn1-c1cc(Cl)cc(Cl)c1	none
c1ccc(-c2[nH]ncc2-c2ccnc3ccccc23)nc1	Tg IFNy HTS -80!
O=S1(=O)CCC(N2C(=S)SC3CS(=O)(=O)CC32)C1 (stereo not given)	none
O=C(NC1CC1)N1C[C@@H]2CN(Cc3cccc(F)c3)C(=O)[C@@H]2C1	none
Cc1c(-c2ccccc2)n(-c2ccccc2)c2ccccc12	Tg IFNy HTS -90
c1ccc(C(Cn2ccnc2-c2cccnc2)N2CCCCCC2)cc1 (stereo not given)	none
c1ccc(-n2nnnc2N2CC3C4c5ccccc5C(c5ccccc54)C3C2)cc1 (stereo not given)	none
CCCc1cnc(C)nc1-c1cccc(CN2CCOCC2)c1	none
CC(C)c1ccc2cc(C(=O)N3C[C@H](N(C)C)C[C@H]3CO)[nH]c2c1	none
COCC1CC2(CCN(Cc3cnn(C)c3)CC2)CO1 (stereo not given)	none
Cn1c(SCc2ccccc2)nnc1C1CCCN(C(=O)c2ccc3c(c2)OCO3)C1 (stereo not given)	none
COCCN1C(=O)CCc2cc(NS(=O)(=O)c3ccc(C)c(Cl)c3)ccc21	none
COc1ccc(CN2C(=O)N(C)C3(CCN(Cc4cccc(Oc5ccccc5)c4)CC3)C2=O)cc1	Tg IFNy HTS -81
CN1CCc2ccccc2Cc2[nH]c3ccccc3c2CC1	none
Fc1ccc(-c2ccc(C3[C@@H]4CN(Cc5ccccc5)C[C@H]3N4)cc2)cc1 (stereo not given in full)	none
O=C(CCCCCCC(=O)Nc1cccnc1)NO	Tg IFNy HTS -84
COCC1(N(C)C(=O)CCNC(=O)c2ccc(F)cc2)CC1	none
CCCc1cc(C(=O)N2CCCC(c3[nH]ncc3-c3ccccc3)C2)ccn1 (stereo not given)	none
CN1C(=O)C(c2ccccc2)CC12CCN(C(=O)c1cnccn1)CC2 (stereo not given)	none
CC(C)C(=O)N1CC2CN(Cc3ccc[nH]3)CC2C1 (stereo not given)	none
C=CCN(Cc1ccccc1C)C(=O)COc1ccc2c(c1)OCO2	none
CCN(Cc1ccncc1)C(=O)CC(=O)Nc1cc(C)cc(C)c1	none
CN(C)CCOCC1CN(C(=O)c2cccn2C)Cc2ccnn2C1 (stereo not given)	none
Cc1[nH]cnc1-c1nccn1-c1cccc(CN2CCCC2)c1	none
COc1ccc(C2N(c3ccc(C)cc3)CCN2c2ccc(C)cc2)cc1OC	none
Cc1ccc2cc(CN(CCO)CCO)c(=O)[nH]c2c1	none
C[C@H](CO)N1C[C@H](C)[C@@H](CN(C)S(=O)(=O)c2ccc(Cl)cc2)OCCCC[C@H](C)Oc2ccc(NC(=O)Nc3ccc(C(F)(F)F)cc3)cc2C1=O	none
CCNC(=O)/C=C/c1cccc(Br)c1	none
Cc1ccc(S(=O)(=O)NCCc2sc(-c3cccc(F)c3)nc2C)c(C)c1	none
Cc1cccc(Nc2nc(C(=O)Nc3c(C)cccc3C)nc3ccccc23)c1	Tg IFNy HTS -70
CCc1ccc(NC(=O)Cn2ncc3c(N4CCCCCC4)ncnc32)cc1	none
CCOC(=O)c1cnc(-c2cccs2)nc1Sc1ccc(Cl)cc1	none
Cc1ccc(CN2CCC3(CC2)COC(COCc2ccncc2)C3)o1 (stereo not given)	none
COc1ccc2[nH]cc(CCNc3ccc(S(=O)(=O)C(C)C)nn3)c2c1	Tg IFNy HTS -113
Cc1cc(C)n(-c2ccc(Cl)c(C(=O)Nc3nc(-c4cnn(C)c4)cs3)c2)n1	none
CC(C)(C)c1ccc(C(=O)NCCc2csc(-c3cccc(F)c3)n2)cc1	none
Cc1[nH]n(C(N)=S)c(=O)c1N=Nc1cc(-c2ccc(Br)cc2)[nH]n1	none
Cc1nnsc1C(=O)Nc1cccc(N)c1	none
COCCSc1nnc(NC(=O)COc2ccc3c(c2)OCO3)s1	Tg IFNy HTS -83
CCC1=NOC(CNCc2nc(-c3ccco3)no2)C1 (stereo not given)	none
O=C(NCc1cccc(Cl)c1)c1ccc2c(c1)CCC(=O)N2Cc1ccccc1	Tg IFNy HTS -100
